# Screens from PubChem BioAssay.
# Sampled rows, rich in hits. Any-hit rate of the full collection: about 7.3%.
# Tau fibril FP: tau fibrillization inhibition (FP). K18 P301L tau heparin fibrillization, Alexa594 FP, 6 h. Potency, µM (doses to about 57.7 µM), without a hit: at the top dose activity, negative = inhibition, hits mostly inhibitors. 280,000 compounds, 0.39% hits. AID 1468; also: nearly all actives have a fitted effect of over 55% in size
# Target sequence (P10636 561-689 P618L limits assumed): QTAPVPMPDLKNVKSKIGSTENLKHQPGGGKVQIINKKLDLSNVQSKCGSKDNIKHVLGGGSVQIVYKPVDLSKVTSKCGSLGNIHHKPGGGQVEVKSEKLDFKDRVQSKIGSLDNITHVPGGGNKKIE
#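 Human tau K18 […] P301L fragment, 15 uM unlabeled plus 0.24 uM Alexa 594-labeled tau (final), with compound and 20 uM heparin in 100 mM sodium acetate pH 7; 6 hr at 37 C, then Alexa 594 FP read.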
# Gal4-VP16 FLuc: counter-screen for ROR gamma inhibitors: Gal4-VP16 reporter | 310,000 compounds, 3.5% hits | Potency, µM (titrated, usually from 53.6 µM), for the others: at the highest dose activity, negative = inhibition, actives largely listed as inhibitors | Drosophila S2 Gal4-VP16 UAS-luciferase, luminescence, 20 h | AID 2546;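 also: Gal4-VP16 expression switched on by copper sulfate through the metallothionein promoter; nearly all actives have a fitted effect of over 50% in size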
# RORg inh: inhibitors of mouse ROR gamma transcriptional activity. P51450. Drosophila S2 Gal4-RORgamma UAS-luciferase reporter, 20 h. Potency, µM (series often up to 53.6 µM), for the others: at the top dose activity change, negative = inhibition, hits mostly inhibitors. 310,000 compounds, 5.4% hits. AID 2551; also: nearly all actives have a fitted effect of over 60% in size
#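 Luminescence from a UAS-regulated Photinus luciferase reporter in stably transfected Drosophila Schneider cells is measured; decreased signal marks ROR gamma inhibition. Fusion expression is induced by 700 uM copper sulfate for 20 hr.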
# Tau ThT inhib: inhibitors of human tau fibril formation, thioflavin T binding. Potency, µM (highest dose often 57.4 µM), inactives show at the top dose activity, negative = inhibition, hits mostly inhibitors. recombinant tau K18 P301L, heparin-induced fibrillization, ThT fluorescence. P10636. 270,000 compounds, 2.1% hits; also: nearly all actives have a fitted effect of over 55% in size
#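 Tau K18 P301L fragment (15 uM unlabeled plus 0.24 uM Alexa 594-labeled) in 100 mM sodium acetate pH 7 with compound, fibrillization induced by 20 uM heparin for 6 hr at 37 C. Thioflavin T (30 uM) added, fluorescence read after 1 hr (ex 450, em 510 nm).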
# Tau fluor cs: counter-screen for tau fibril formation inhibitors; tau K18 P301L (four-repeat tau fragment) Alexa594 fluorescence, heparin fibrillization; Potency, µM (top dose mostly 57.7 µM), for the others: at the highest dose activity change, negative = decrease; 280,000 compounds, 0.93% hits; AID 1463; also: nearly all actives have a fitted effect of over 55% in size
#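 Human K18 P301L tau (15 uM unlabeled plus 0.24 uM Alexa 594-labeled, final) in 100 mM sodium acetate pH 7 was mixed with compound and 20 uM heparin and incubated 6 hr at 37 C.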
# * marks the source's active call; other numbers are inactive results; u = inconclusive; x = not tested or not shown; [ ] = dose if it differs, or a comment. Calls follow the shape of the dose curve; as a rule, active = well fitted curve in the direction sought with a large enough effect; inconclusive = small, poorly fitted or top-dose-only effect, or another doubt; inactive = no such curve, though single readings can be large; an effect the other way counts as inactive or inconclusive. % is scaled to controls: 0 for no effect and ±100 for the full control effect; potency is read from the fitted curve at half-maximal effect.
SMILES,Tau fibril FP,Gal4-VP16 FLuc,RORg inh,Tau ThT inhib,Tau fluor cs
CC(=O)c1ccc(N=Nc2ccc(N)cc2)cc1,-5%,8%,30%,0.56µM*,u
O=[N+]([O-])c1cccc(/C=N/n2c(C3CCCCC3)n[nH]c2=S)c1,-2%,4.5µM*,4µM*,-7%,-13%
COc1cccc(/C=N/NC(=O)c2c(-c3ccccc3)noc2C)c1O,-1%,2µM*,0.35µM*,-3%,-11%
O=C(NC1CCCCC1)NC1CCCCC1,-5%,u,16%,-18%,-14%
CN(C(=O)Nc1ccccc1)C1CCS(=O)(=O)C1 (configuration not stated),4%,-5%,-9%,-4%,3%
C=CCOC(=O)C1=C(C)NC(SCC(=O)Nc2nccs2)=C(C#N)C1c1ccc(Cl)cc1 (configuration not stated),u,u,11µM*,-17%,10µM*[quencher]
CC(=O)c1ccc(OCCOc2ccc(C#N)cc2)cc1,-1%,5%,4%,u,-21%
COc1ccc(-n2c(=S)[nH]c3cc(C(=O)NCc4ccccc4)ccc3c2=O)c(OC)c1,x,u,20µM*,x,x
COc1cccc(C(=O)Nc2ccc(C)cc2)c1,3%,u,u,6%,12%
Cc1ccc(-c2ccc(/C=N/NC(=O)CN3CCCC3)o2)cc1Cl,-5%,-19%,11µM*,u,-20%
CCC(=O)NC1=C(Cl)C(=O)C(NC(=O)CC)=C(Cl)C1=O,3.5µM*,7.1µM*,2.8µM*,2µM*,u
S=C(NC1CC1)N1CCN(c2ccc(Cl)cc2)CC1,0%,10%,-37%,u,-13%
COc1cnc(-c2ccccc2)nc1Oc1cccc(C)c1,-9%,0%,33%,-9%,-23%
CCC1CCC(C(=O)NC(C(=O)NCCN2CCOCC2)C(C)C)CC1 (configuration not stated),x,9%,2%,x,x
CCC(=O)Nc1nnc(-c2ccc(Cl)s2)o1,-9%,13µM*,7.1µM*,3%,3%
Cc1ccc(-c2csc(=S)[nH]2)cc1,-11%,u,7.1µM*,u,-11%
COc1ccc(-c2nc(CN3CCN(Cc4ccccc4)CC3)c(C)o2)cc1,x,-1%,-25%,x,x
FC(F)(F)c1ccc(NC(=S)NCc2ccccc2)cc1,u,u,4.5µM*,5%,u
COc1ccc(C(=O)NC(=S)NNC(=O)c2ccco2)cc1,x,u,11µM*,x,x
O=C1CC(Sc2ncccn2)C(=O)N1c1ccccc1C(F)(F)F (configuration not stated),6%,7.1µM*,4.5µM*,-9%,1%
O=[N+]([O-])c1cc(S(=O)(=O)O)cc([N+](=O)[O-])c1NN(c1ccccc1)c1ccccc1,x,-10%,-23%,x,x
COc1ccc(Nc2ncnc3sc4c(c23)CCCC4)cc1,4%,x,x,u,u
Cc1ccc(N=C2NC(=O)/C(=C/C=C/c3ccco3)S2)cc1,u,-3%,-36%,6.3µM*,u
COC(=O)N/N=C/c1cc(Br)ccc1O,7%,u,7.1µM*,u,0%
CCc1ccc2occ(CC(=O)Nc3ccc(OC)c(Cl)c3)c2c1,u,x,x,u,25µM*[quencher]
CC(C)CNC(=O)C(=O)Nc1c2c(nn1-c1ccc(Cl)cc1)CSC2,-2%,x,x,-3%,5%
CC(Nc1ccc(Br)cc1)C(=O)N/N=C/c1ccccc1OCc1ccccc1 (configuration not stated),11%,13%,-3%,-8%,u
Cc1ccccc1NC(=O)c1cccnc1,x,0%,0%,x,x
CC(C)(C(O)c1ccc([N+](=O)[O-])cc1)[N+](=O)[O-] (configuration not stated),-8%,13%,11%,-14%,-8%
CC[C@H]1OC(=O)[C@H](C)[C@@H](O[C@H]2C[C@@](C)(OC)[C@@H](O)[C@H](C)O2)C(C)[C@@H](O[C@@H]2O[C@H](C)C[C@H](N(C)C)[C@@H]2O)[C@](C)(OC)C[C@@H](C)C(=O)[C@H](C)[C@@H](O)[C@]1(C)O (some centres not stated),-3%,1%,0%,-1%,-3%
